Compound activity: PubChem, National Center for Advancing Translational Sciences (NCATS)
A selection: hits, their analogues and other compounds. The true share with any hit is near 7.9%.
HCMV inh – blocks human cytomegalovirus replication; 4.5% of 410,000 active; HFF cells, HCMV-luciferase reporter, 72 h; stronger effect = lower value; activity change, negative = inhibition, % at 57.5 µM; in the data active means activity change below about -60%; inconclusive means no clear call, values can overlap the other calls; inactive means above about -39%
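Human foreskin fibroblasts infected with luciferase-reporter HCMV at MOI 1 PFU/cell, compounds at two doses. Luciferase measured 72 h post infection; normalized to buffer-only basal and Salinomycin (10uM) controls.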
HCV inhibitor – HCV inhibition | Huh7.5.1 HCVcc-Cre infection, luciferase reporter, 44 h | 3.4% of 340,000 active | Potency, µM (doses to about 41.8 µM), most hits filed as inhibitors; active means well fitted inhibition curve with a large enough effect; inconclusive means small, poorly fitted or top-dose-only effect, or another doubt; inactive means no such curve, though single readings can be large or run the other way
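A cell-based infection assay in which seeded cells (1,000 per well) receive test compound after 4 h, are inoculated with HCVcc-Cre at approximately 0.5 moi, and are incubated 44 h before luminescence detection.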
LASV entry inh – Lassa virus entry inhibition; AID 540256; Potency, µM (series often up to 37.9 µM), most hits filed as inhibitors; 1.2% of 300,000 active; Lassa virus pseudotype entry inhibition, cell reporter; calls by dose curve; tested in HEK293 cells; further: nearly all actives have a fitted effect of over 50% in size
FMDV inh – blocks foot and mouth disease virus | 1.2% of 410,000 active | FMDV antiviral cell-based qHTS | Potency, µM (titrated, usually from 57.9 µM), actives largely listed as inhibitors | AID 1159524; calls by dose curve; tested in HEK293T cells; further: read-out not given here; nearly all actives have a fitted effect of over 45% in size
MARV entry inh – blocks Marburg virus binding to or entry into cells; Potency, µM (highest dose often 37.8 µM), usual class: inhibitors; 1.8% of 300,000 active; AID 540276; Marburg virus pseudotyped entry inhibition, cell reporter; calls by dose curve; tested in HEK293 cells
A number is an active result; n = inactive; u = inconclusive; x = not tested or not shown; ! = not active in a repeat; [ ] = remark or other dose.

SMILES	HCMV inh	HCV inhibitor	LASV entry inh	FMDV inh	MARV entry inh
CCN1CCN(Cc2ccc(NC(=O)c3cc(NC(=O)c4cncc(-c5ccc(C#N)cc5)c4)cc(OC)c3)cc2C(F)(F)F)CC1	-99.4	n[8.37 µM]	x	n	x
COc1ccc(CCn2c(C)cc(C(=O)CSc3nnnn3C)c2C)cc1	n	n	n	n	n
O=C(c1cc(-c2ccccc2)nc2ccccc12)N1CCCC1	n	n	n	n	u
O=C(NC1CCCCC1)N1CCC(c2nc(-c3ccc(S(=O)(=O)N4CCCC4)cc3)no2)CC1	-61.8	u	10µM	u	n
C/C(CCN1CCCCc2nc(C)c(C)cc21)=N\OC[C@@H](O)[C@@H]1O[C@@H]2OC(C)(C)O[C@@H]2[C@H]1O	x	x	x	x	n
COc1cccc(-n2c(=O)c3sc4ccccc4c3n(CC(=O)Nc3cccc(Cl)c3)c2=O)c1	n	x	n	n	n
CCN1C(=O)C(CC(=O)Nc2ccc(OC)cc2)N(CCN2CCOCC2)C1=S (stereo unspecified)	n	n	x	n	x
COc1cc(/C=C2/SC(=S)N(Cc3ccccc3)C2=O)ccc1OS(C)(=O)=O	-68.9	u	x	n	x
COc1ccc(N(C(=O)c2ccc(OC)c(OC)c2)S(=O)(=O)c2ccc(Cl)cc2)cc1	n	x	u	n	x
CC(=O)NCCC(=O)Nc1cccc(S(=O)(=O)N(C)c2ccccc2)c1	n	n	n	n	u
COc1ccc(CNC(=O)c2ccc(N(C)S(=O)(=O)c3ccc(C)cc3)cc2)cc1	n	4.47µM	u	n	u
OC[C@@H]1CN(Cc2ccco2)C[C@H](n2cnc3c(N4CCOCC4)ncnc32)O1	n	x	x	n	x
O=C(CN1C2=NCCCN2c2ccccc21)c1ccc2c(c1)OCO2	n	11.2µM	u	x	u
Cc1ccc(NC(=O)CNC(=O)Cn2c(C)cc3ccccc3c2=O)cc1F	n	x	n	n	n
CCOc1ccccc1C(=O)NCC(=O)NNC(=O)CN(C)S(=O)(=O)c1ccc(Cl)cc1	n	u	n	n	u
O=C(CCN1CCN(C(c2ccccc2)c2ccccc2)CC1)N/N=C/c1ccc(O)cc1O	n	7.9µM	u	n	u
CCOc1ccc(NC(=O)CSc2nc3ccccc3c(=O)n2CCC(=O)NC2CCCCC2)cc1	n	x	n	n	x
COc1ccc(S(=O)(=O)N(C)c2ccc(C(=O)NC3CCCC3)cc2)cc1	n	n	u	n	u
COc1ccc(S(=O)(=O)N(C)c2ccc(C(=O)NCCC(C)C)cc2)cc1	n	n	8.2µM	n	n
CCc1nc2ccc(C(=O)N3CCN(S(=O)(=O)CC)CC3)cn2c1N(CC)CCN(C)C	n	x	x	n	x
COc1ccc(S(=O)(=O)N(C)c2ccc(C(=O)NCc3ccco3)cc2)cc1	n	n	n	n	n
Cc1cc(=O)oc2cc(OC(=O)c3cncc(Br)c3)ccc12	-103	n	n	n	n
Cc1ccc(C(=O)Nc2ccc3c(c2)CCC3)cc1	-74	n	16µM	n	u
CCN1C(=O)C(CC(=O)Nc2ccc(OC)cc2)N(CCCN2CCN(c3ccc(OC)cc3)CC2)C1=S (stereo unspecified)	n	11.2µM	u	n	u
C#CCOCCOCCOCCNc1nc(N2CCN(C(=O)CCCCCCCCCCNC(=O)Cn3cc(C[C@@H](C)O)nn3)CC2)nc(N2CCN(C(=O)CCCCCCCCCCNC(=O)[C@@H]([C@H](C)CC)n3cc(CCCCCN)nn3)CC2)n1	x	u	x	35µM	x
SMILES	HCMV inh	HCV inhibitor	LASV entry inh	FMDV inh	MARV entry inh
O=C(Nc1ccc(Cl)cc1)Nc1nc(-c2ccccc2O)cs1	-66	u	x	u	x
Cc1ccc(-c2cc(-c3ccc4c(c3)NC(=O)CO4)nc3c2COc2ccccc2-3)cc1	n	x	n	n	u
O=[N+]([O-])c1ccc(/C=C/c2ccc3ccccc3n2)cc1	u	n	2µM	n	u
CC(=O)N1CCc2cc(NC(=O)C3(C)CCN3Cc3ccccc3OC(F)F)ccc21 (stereo unspecified)	-61	x	x	u	x
O=C(COc1ccc(Br)cc1Br)NC(=O)NC1CCCC1	n	n	n	n	u
CN(C)/C=C1\C(=O)ON=C1c1ccccc1	n	n	n	n	n
CCCCCCCN1C2=NCCCN2c2ccccc21	u	10µM	u	u	u
Cc1ccc(Sc2c(C)nn(C(=O)c3ccc(Br)cc3)c2C)cc1	n	x	n	n	n
NC(=S)Nc1cccc2cn[nH]c12	n	n	n	n	n
O=C(NCc1cccn1Cc1ccccc1)Nc1ccc(Br)cc1F	-83.3	x	n	n	x
CN(Cc1ccccc1)C(=O)c1ccc(NC(=O)C2CCCN(C(=O)OC(C)(C)C)C2)cc1 (stereo unspecified)	n	6.31µM	x	u	x
O=C(Nc1cccc2cccnc12)c1ccc(-c2cccc(Cl)c2)o1	n	x	n	n	n
Cc1ccc(-n2nc(C)c3c(C)cc(=O)n(CC(=O)NC(C)C)c32)cc1	n	x	n	n	x
Cn1c(=O)c2c(nc(Br)n2Cc2ccccc2Cl)n(C)c1=O	n	u	n	u	u
COc1cc(/C=C2\N=C(c3ccccc3)NNC2=O)cc(OC)c1OC	-81	n	u	n	u
CCOc1cc(C(=O)Nc2cc(C)ccn2)cc(OCC)c1OCC	-95	u	u	n	u
O=P(c1ccccc1)(c1ccccc1)C(O)c1ccc(Br)cc1 (stereo unspecified)	n	n	n	n	n
CCCC(=O)C1=C(c2cccc(OC)c2)N(C(=O)CCC)n2c(C)nnc2S1	-95	x	n	n	x
Cc1ccc2cc(C#N)c(N3CCN(C(=O)c4cccs4)CC3)nc2c1	n	u	u	31.6µM	u
COc1ccc(/C(C)=N/NC(=S)NCc2ccco2)cc1	n	n	2.1µM	n	n
CC(C)(C)OC(=O)N1CCC(c2c(C(=O)N3CCN(C(=O)c4ccco4)CC3)cnn2-c2cccc(Cl)c2)CC1	n	n	n	n	x
O=C(O)CCCCCN1C(=O)/C(=C\c2ccc(-c3ccc(Cl)cc3)o2)SC1=S	n	n	n	n	n
S=C(NCc1cccnc1)Nc1ccc(Oc2ccc(Cl)cc2)cc1	-61.3	u	n	n	u
CC(=O)N1CCN(c2ccc(NCc3cccc(C)c3)cc2)CC1	-76.7	x	x	u	x
COCCCn1c(=N)c(C(=O)NCc2ccc3c(c2)OCO3)cc2c(=O)n3cccc(C)c3nc21	n	n	x	n	x
SMILES	HCMV inh	HCV inhibitor	LASV entry inh	FMDV inh	MARV entry inh
Cc1ccc(N2C(=O)CCSC23C(=O)N(Cc2ccccc2)c2ccccc23)cc1 (stereo unspecified)	n	x	u	n	x
CC1(C)CC(=O)C(C(c2ccc(F)cc2)C2C(=O)CC(C)(C)CC2=O)C(=O)C1	n	n	n	n	n
Cc1ccc(NC(=O)c2ccc3nccnc3c2)c(C)c1	-68	n	n	n	u
Nc1nc(CN2CCN(c3ccccc3)CC2)nc(Nc2ccc(Cl)cc2)n1	-65	13µM	x	32µM	x
COc1ccc(Cl)cc1C(=O)CSc1nnnn1C1CCCCC1	-62.1	u	n	n	u
C#CCSC1=C(C#N)[C@@H](c2cccs2)C(C(=O)OCC)=C(C)N1	x	x	x	x	n
